HTR5A inv ag – counter-screen for OPRM1-OPRD1 inverse agonists: human HTR5A inverse agonism | P47898 | HTR5A cell line, luminescence | inhibition, % at 9.3 µM | 0.083% of 340,000 active | AID 504634; in the data active = inhibition mostly above about 23%, no sharp cut-off; inactive = mostly below about 18%
Target sequence (P47898 whole entry, looked up): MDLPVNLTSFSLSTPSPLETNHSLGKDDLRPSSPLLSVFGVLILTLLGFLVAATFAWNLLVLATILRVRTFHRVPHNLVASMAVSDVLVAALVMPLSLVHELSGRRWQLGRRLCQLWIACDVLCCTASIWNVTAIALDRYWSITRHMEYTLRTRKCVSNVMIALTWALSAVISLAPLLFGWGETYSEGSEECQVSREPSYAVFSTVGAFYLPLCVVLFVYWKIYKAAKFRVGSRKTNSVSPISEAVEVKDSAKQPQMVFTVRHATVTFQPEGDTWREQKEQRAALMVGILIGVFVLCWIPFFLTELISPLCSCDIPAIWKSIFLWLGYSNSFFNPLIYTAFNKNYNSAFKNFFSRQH
HTR5A ag ctr – activates human HTR5A in OPRM1-OPRD1 agonist counter-screen; P47898; HTR5A agonist assay, luminescence, cell-based; activation, % at 9.3 µM; 0.61% of 340,000 active; AID 504692; in the data active = activation mostly above about 9.5%, no sharp cut-off; inactive = mostly below about 7.6%
MOR-DOR ag – agonists of human mu-delta opioid receptor heterodimerization; P35372+P41143; cells, OPRM1-OPRD1 heterodimerization, luminescence; activation, % at 9.3 µM; 0.3% of 340,000 active; in the data active = activation above about 18%
OPRM1-OPRD1 inv – inverse agonist of human OPRM1-OPRD1 heterodimerization | cell-based MOR-DOR heterodimer luminescence, inverse agonism | 0.21% of 340,000 active | inhibition, % at 9.3 µM; in the data active = inhibition above about 22%, passing the limit was not always enough
Each line names hits and unclear results; the compound was inactive in the other large screens. The list is not random: actives were taken first. Their share in the collection is about 1.1%.

Cc1ccc(NS(=O)(=O)c2ccc(Br)s2)nc1	none
C/C(CC(=O)Nc1ccc(N(C)C)cc1)=N\NC(=O)c1ccccn1	none
CC1Nc2ncnc(N3CCN(c4ccccn4)CC3)c2N(Cc2ccccc2)C1=O (configuration not stated)	HTR5A inv ag 43, OPRM1-OPRD1 inv 45
Cc1cc(NC(=O)c2cc(-c3ccccn3)nc3ccc(Br)cc23)no1	none
CN1/C(=C\C(=O)COc2ccc3c(c2)OCO3)C(C)(C)c2ccccc21	HTR5A ag ctr 14
Cc1ccccc1C(=O)c1ccc2c(c1)n(C)c(=O)n2C	HTR5A ag ctr 12
CN1CCN(c2ccccc2NC(=O)c2ccc(-c3cccc(Cl)c3)o2)CC1	MOR-DOR ag 62
CCOC(=O)N1CCC(NC(=O)CSCc2nc(-c3ccc(OC)cc3)oc2C)CC1	HTR5A ag ctr 11
Cc1c(C(=O)Nc2ccccn2)sc2nc3n(c(=O)c12)CCC3	none
O=C(CSc1nc2ccc(NC(=O)CSc3nnnn3Cc3ccccc3)cc2s1)Nc1ccccc1	HTR5A ag ctr 14
O=C(N/N=C1\CCCc2ccccc21)c1ccccc1Cl	none
COc1ccccc1CCc1nnc(CCC(=O)NCC(C)Oc2cccnc2)o1 (configuration not stated)	none
CC[C@@H](C(=O)[C@@H](C)[C@@H](O)[C@H](C)[C@@H]1O[C@@H]([C@@H](CC)C(=O)O)CC[C@@H]1C)[C@H]1O[C@]2(C=C[C@@H](O)[C@]3(CC[C@@](C)([C@H]4CC[C@](O)(CC)[C@H](C)O4)O3)O2)[C@H](C)C[C@@H]1C	HTR5A ag ctr 40, MOR-DOR ag 104
COc1ccccc1C(=O)NCCNc1ccc([N+](=O)[O-])cc1Cl	none
Cc1cnc(C(=O)OCC(=O)NCc2ccc(Cl)cc2)cn1	none
CCOC(=O)c1c(NC(=O)COc2ccc3ccc(=O)oc3c2)sc(C(=O)N(C)C)c1C	none
COc1ccc2cc3cc(C(=O)NCC4COc5ccccc5O4)oc3nc2c1 (configuration not stated)	HTR5A ag ctr 13.5
CCCCNCC1C(Oc2ccc(Cl)cc2)C(=O)N1c1ccccc1C (configuration not stated)	HTR5A ag ctr 12.3
CCOc1ccc(NC(=O)Cc2ccc(S(=O)(=O)N3CCCCC3)cc2)cc1OCC	HTR5A ag ctr 11
O=C(NCc1ccccc1Cl)c1ccc[nH]1	HTR5A ag ctr 13
COc1ccc(Nc2nc(Cl)nc(NCCO)n2)cc1	none
CC1CC(=O)C(C(C2=C(O)CC(C)CC2=O)c2ccccc2)=C(O)C1 (configuration not stated)	HTR5A ag ctr 9.3
CN(C)CCNC(=O)c1nn(C)c2c1CCc1ccccc1-2	none
CC(C)(C)N(Cc1ccccc1)C(=O)COC(=O)CSc1ccc([N+](=O)[O-])cc1	none
CC(C)CC(=O)Nc1c2c(nn1-c1cccc(Cl)c1)CS(=O)C2 (configuration not stated)	none
COc1c2ccoc2c(OC(C)=O)c2oc(C)cc(=O)c12	HTR5A ag ctr 9.8
O=C1C(=C(I)I)c2ccccc2-c2ccccc21	MOR-DOR ag 41
COC(=O)CCCC1=CC2=CC(=O)C(C)(OC(=O)c3cccs3)C(=O)C2=CN1CCCCO (configuration not stated)	HTR5A ag ctr 12
Cc1ccc(C)c(NCc2ccccc2CO)c1	none
CCc1nnc(NC(=O)CSCc2cc(=O)n3ccsc3n2)s1	none
CCCOC(=O)c1ccc(NC(=O)/C=C/c2cccs2)cc1	HTR5A ag ctr 11.1
CCc1ccc(C(=O)COC(=O)c2cncc(Br)c2)cc1	none
CCN(CC)S(=O)(=O)c1ccc2[nH]c(=O)[nH]c2c1	HTR5A ag ctr 9.5
CC(C)(C)[C@H]1COC(=O)[C@H](NC(=O)OCC2c3ccccc3-c3ccccc32)C/C=C\C[C@@H](CC(=O)N(CCO)Cc2ccccc2)C(=O)N1	none
Cc1cccc(NC(=S)N/N=C/c2ccc(Cl)c([N+](=O)[O-])c2)c1	HTR5A ag ctr 9.3
CCCNC(=O)Cn1c(=O)oc2cc(S(=O)(=O)N3CC(C)CC(C)C3)ccc21 (configuration not stated)	HTR5A ag ctr 11
Cc1ccc(-c2ccc(/C=C(\C#N)C(N)=S)n2C)cc1	none
N#CC(C#N)=C1C=CC=CN1/C(=C\c1ccco1)C(=O)c1ccc(Br)cc1	OPRM1-OPRD1 inv 29
COc1ccc(NS(=O)(=O)c2cccc(C(=O)NCc3ccccc3CN3CCCC3)c2)cc1	HTR5A ag ctr 12.0
